# Laboratory results: PubChem BioAssay (NCATS)
# Values joined by “and” are separate entries in the source; they are usually repeats but may differ in a detail not shown here. Identical values can stand only once. Results filed as inconclusive are left out. Where a call stands in place of a potency, no number is given. Active and inactive are the calls of the source. The call rests on the fitted dose curve; in most records, active means well fitted curve in the direction sought with a large enough effect; inconclusive means small, poorly fitted or top-dose-only effect, or another doubt; inactive means no such curve, though single readings can be large; an effect the other way counts as inactive or inconclusive. Numbered stars: 1 amine (or outer) side, 2 acyl side, 3 side chain; on linkers, the order of the positions; unused ones are H or OH. Bridge positions count the residues as written; N and C are the ends. Square brackets hold non-standard residues; d marks the D form. Peptide text beside a SMILES is read from it. I, II: the chains in the order shown. Actinocin(9to1) = Cc1c2oc3c(C)ccc(C(=O)[*:1])c3nc-2c(C(=O)[*:2])c(N)c1=O; NMeV = CN[C@H](C(=O)O)C(C)C; Sar = CNCC(=O)O
# What was measured:
# [1] = OV-KATE Cancer Cell Toxicity qHTS against the NCATS CANVASS Library (AID 1347345)
# Outline: (§1)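 Following a 4 h pre-incubation of 1000 seeded cells, compounds were pinned in an 11-pnt dilution series and left for 72 h; viability then came from CellTiter-Glo.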
# [2] = HPAF-II Cancer Cell Toxicity qHTS against the NCATS CANVASS Library (AID 1347346); further: series mostly up to about 38 µM; nearly all actives have a fitted effect of over 55% in size
# Outline: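 1000 HPAF-II cells/well; 4 h pre-incubation; 11-pnt compound titration; 72 h, 37 degrees C/5% CO2; CellTiter-Glo, 15 min RT; luminescence read.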
# [3] = UWB1.289 Cancer Cell Toxicity qHTS against the NCATS CANVASS Library (AID 1347347); further: series mostly up to about 38 µM; nearly all actives have a fitted effect of over 60% in size
# Outline: as §1
# [4] = OV-SAHO Cancer Cell Toxicity qHTS against the NCATS CANVASS Library (AID 1347348); further: series mostly up to about 38 µM; nearly all actives have a fitted effect of over 55% in size
# Outline: as §1
# [5] = Panc-1005 Cancer Cell Toxicity qHTS against the NCATS CANVASS Library (AID 1347349); further: series mostly up to about 38 µM; nearly all actives have a fitted effect of over 60% in size
# Source text: Natural products and their derivatives continue to be wellsprings of nascent therapeutic potential. However, many laboratories have limited resources for biological evaluation, leaving their previously isolated or synthesized compounds largely or completely untested. To address this issue, the Canvass library of natural products was assembled (https://tripod.nih.gov/canvass), in collaboration with academic and industry researchers, for quantitative high-throughput screening (qHTS) across a diverse set of cell-based and biochemical assays. The pure (>85% purity by liquid chromatography/mass spectrometry [LC/MS]) Canvass library of 346 natural products were submitted by 45 academic laboratories and companies around the world. […] The library was formatted into 1536-well plates and evaluated in 50 qHTS (in an 11-pnt concentration series) bioassays with broad scope of disease-relevant mechanisms. The resulting data set from 50 different assays was then systematically analyzed to identify overall trends and specific natural products with interesting biological activities. […]
# Cancer Cell Toxicity protocol for cell lines COV-362, OV-KATE, OV-SAHO, UWB1.289, UWB1.289-WTBRCA1, HEK-293, HPAF-II, Panc-1005, SW1088, or U-118MG. […] Luminescence signal was acquired via the ViewLux plate reader (PerkinElmer) using a clear filter, 2 second exposure and 2x binning settings.
# [6] = biological target: Lysine-specific demethylase 5B (Homo sapiens) (UniProt Q9UGL1); experiment: Optimization screen for KDM5B Histone Demethylases FDH coupled qHTS against the LOPAC library (AID 1347166)
# Chain of Lysine-specific demethylase 5B (Homo sapiens) (Q9UGL1 whole entry, looked up): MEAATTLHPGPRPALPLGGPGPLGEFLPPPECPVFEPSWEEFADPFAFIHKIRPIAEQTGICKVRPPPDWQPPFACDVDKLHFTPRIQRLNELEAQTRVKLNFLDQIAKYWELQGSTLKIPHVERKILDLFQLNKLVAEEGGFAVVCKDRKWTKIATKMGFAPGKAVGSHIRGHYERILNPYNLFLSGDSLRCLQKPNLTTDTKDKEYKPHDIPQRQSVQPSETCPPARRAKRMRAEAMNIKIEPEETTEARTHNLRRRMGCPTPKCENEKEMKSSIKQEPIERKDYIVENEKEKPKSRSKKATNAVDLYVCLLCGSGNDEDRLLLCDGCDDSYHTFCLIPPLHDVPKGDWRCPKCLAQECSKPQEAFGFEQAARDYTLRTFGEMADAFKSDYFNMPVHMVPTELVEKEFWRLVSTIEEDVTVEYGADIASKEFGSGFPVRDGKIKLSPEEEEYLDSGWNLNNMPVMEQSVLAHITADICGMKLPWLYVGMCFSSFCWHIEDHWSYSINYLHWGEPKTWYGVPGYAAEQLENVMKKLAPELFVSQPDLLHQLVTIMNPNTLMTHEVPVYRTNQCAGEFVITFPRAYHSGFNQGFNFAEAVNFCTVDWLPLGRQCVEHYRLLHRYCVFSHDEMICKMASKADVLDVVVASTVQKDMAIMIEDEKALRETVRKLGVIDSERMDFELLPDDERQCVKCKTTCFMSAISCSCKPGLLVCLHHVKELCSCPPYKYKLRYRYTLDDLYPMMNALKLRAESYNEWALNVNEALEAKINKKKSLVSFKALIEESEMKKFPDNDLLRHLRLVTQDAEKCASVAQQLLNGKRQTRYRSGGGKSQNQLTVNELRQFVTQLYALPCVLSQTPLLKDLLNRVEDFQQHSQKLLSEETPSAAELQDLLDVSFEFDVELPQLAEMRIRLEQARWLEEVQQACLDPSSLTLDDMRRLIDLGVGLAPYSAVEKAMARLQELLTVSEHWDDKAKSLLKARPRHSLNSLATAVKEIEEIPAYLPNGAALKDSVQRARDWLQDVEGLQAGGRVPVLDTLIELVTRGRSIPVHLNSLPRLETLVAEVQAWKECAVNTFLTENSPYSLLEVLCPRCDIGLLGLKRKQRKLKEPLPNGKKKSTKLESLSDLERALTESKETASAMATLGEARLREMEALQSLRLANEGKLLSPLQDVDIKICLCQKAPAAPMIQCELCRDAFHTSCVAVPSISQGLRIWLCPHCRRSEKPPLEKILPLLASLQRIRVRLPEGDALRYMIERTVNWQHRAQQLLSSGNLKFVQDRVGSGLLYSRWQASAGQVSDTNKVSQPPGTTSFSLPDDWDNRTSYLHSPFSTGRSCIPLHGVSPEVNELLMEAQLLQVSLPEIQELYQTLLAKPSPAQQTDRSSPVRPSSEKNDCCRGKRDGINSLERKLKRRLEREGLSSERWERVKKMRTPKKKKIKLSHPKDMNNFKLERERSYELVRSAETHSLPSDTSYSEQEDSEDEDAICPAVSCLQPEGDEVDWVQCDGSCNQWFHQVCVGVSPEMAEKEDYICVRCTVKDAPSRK
# Outline: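 KDM5BDeltaAP (200nM final) in 50mM HEPES pH 7.5, 0.01% Tween-20 was preincubated with compound for 10 min at room temperature. A substrate mix of 12.5uM H3K4Me3, 25uM a-ketoglutarate, ascorbate, Fe2+, NAD+ and formaldehyde dehydrogenase was then added. NADH fluorescence (340/450 nm) was read initially and after 30 min.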
# [7] = test system: Zika virus NS2B-NS3 protease (linked construct); experiment: 384 well plate NINDS Rhodamine confirmatory qHTS for Zika virus inhibitors (AID 1347164);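 further: fluorescence from protease cleavage of Ac-LKRR-rhodamine 110 substrate; nearly all actives have a fitted effect of over 65% in size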; further: potency means the concentration at half of the fitted maximal effect
# Outline: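 Fluorescence at 485/538 nm was measured 25 minutes after adding 10 microM Ac-LKRR-Rd substrate, in the dark at room temperature. The protease (5, 30 or 60 nM final) had been preincubated ~15 minutes with compound; aprotinin as control.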
# [8] = Tertiary RLuc qRT-PCR qHTS assay for Zika virus inhibitors (AID 1347169); further: nearly all actives have a fitted effect of over 55% in size; further: potency means the concentration at half of the fitted maximal effect
# Outline: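 Orthogonal cell-based readout: luminescence measured 1-1.5 hrs after adding live-cell Renilla substrate to Vero cells that had been infected with ZIKV-RLuc (MOI 1-2) post-compound, incubated 48-72 hrs at 37 degrees C.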
# [9] = Vero cells viability qHTS for Zika virus inhibitors (AID 1347167); further: potency means the concentration at half of the fitted maximal effect
# Source text: Avindra Nath, Ph.D., National Institute of Neurological Disorders and Stroke (NINDS), Bethesda, MD
# Radhakrishnan Padmanabhan, Ph.D., Georgetown University (GU), Washington D.C.
# Zika Virus causes congenital defects, including microcephaly and is associated with Guillain-Barre syndrome, eningoencephalitis and myelitis in infected adult. […] Using a target-based approach, we hope to establish a screening paradigm to uncover novel, cell-active NS2B-NS3 protease (Zika Virus) specific inhibitors from NCATS' collection of small molecules using qHTS.
# Four assay panel was created to identify potential Zika Virus inhibitors. Namely, (1) GU unlinked NS2B-NS3 AMC tagged protease qHTS, (2) GU unlinked NS2B-NS3 Rhodamine tagged protease qHTS, (3) NINDS linked NS2B-NS3 AMC tagged protease qHTS, (4) NINDS linked NS2B-NS3 Rhodamine tagged protease qHTS. Identified inhibitors were screened against the Vero and HepG2 cell viability assays using CellTiter Glo to exclude cytotoxic compounds.
# Early Translation Branch (ETB)
# National Center for Advancing Translational Sciences (NCATS), Rockville, MD
# National Institute of Health (NIH), Bethesda, Maryland
# Vero and HepG2 Cell Viability Assay:
# Vero and HepG2 cell cytotoxicity were determined using a luminescent readout with CellTiter Glo reagent (Promega, Madison, WI), which is based on measuring the ATP content within cells. Briefly, 4 microL of Vero or HepG2 cells at 2.5 x 10^5 cells/mL in DMEM containing 4% FBS were dispensed into 1536-well solid bottom tissue treated white plate using a Multidrop Combi dispenser (Thermo Scientific). Plates were incubated at 37 degrees C, 95% humidity, and 5% CO2 overnight to allow for cell attachment. Compounds were dissolved in DMSO at different concentrations and transferred via pintool (Wako Automation), for a final concentration of 0.029 µM - 57 microM. Plates were again incubated for 24 to 48 hours, followed by a 2 microL addition of CellTiter Glo. Finally, plates were incubated for 30 minutes at 37 degrees C and 5% CO2 before being read on a ViewLux (Perkin Elmer) for luminescence.
# [10] = HepG2 cells viability qHTS for Zika virus inhibitors (AID 1347168); further: potency means the concentration at half of the fitted maximal effect
# Outline: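 Luminescent ATP readout (CellTiter Glo) after 30 min at 37 degrees C gives viability; cells in DMEM + 4% FBS were treated 24 to 48 hours with compound, following overnight attachment.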
smiles,measurement,setting,value
CN1CCC[C@@H]1c1cccnc1,outcome,[1],inactive
same,outcome,[2],inactive
same,outcome,[3],inactive
same,outcome,[4],inactive
same,outcome,[5],inactive
COC(=O)[C@H]1[C@H]2C[C@H]3c4[nH]c5ccccc5c4CCN3C[C@H]2CC[C@@H]1O,outcome,[6],inactive
CC(=O)O[C@H]1C[C@@H]2CC[C@@H]3[C@H](CC[C@@]4(C)[C@H]3C[C@H]([N+]3(C)CCCCC3)[C@@H]4OC(C)=O)[C@@]2(C)C[C@@H]1[N+]1(C)CCCCC1,outcome,[6],inactive
O=C(O)c1cc2cc(Cc3cccnc3)ccc2o1,outcome,[6],inactive
Oc1c(Cl)cc(Cl)cc1Sc1cc(Cl)cc(Cl)c1O,Potency,[7],200 µM (active)
same,Potency,[8],inactive
O=C1CCC(c2ccc(-n3ccnc3)cc2)=NN1,outcome,[6],inactive
C[C@@H]1C(=O)NC2=Nc3cccc(Cl)c3CN21,outcome,[6],inactive
C[C@]12CC[C@@H]3c4ccc(O)cc4CC[C@H]3[C@@H]1CC[C@@H]2O,outcome,[6],inactive
Nc1cc(Cl)c(NC2=NCCN2)c(Cl)c1,outcome,[6],inactive
COc1cc2c(cc1O)CC[C@@H]1[C@@H]2CC[C@]2(C)[C@@H](O)CC[C@@H]12,outcome,[6],inactive
CC1(C)CCC(NC(=O)[C@@H](N)CCC(=O)O)CC1,outcome,[6],inactive
CC(C)C[C@H]1C(=O)N2CCC[C@H]2[C@]2(O)O[C@](NC(=O)[C@@H]3C=C4c5cccc6[nH]c(Br)c(c56)C[C@H]4N(C)C3)(C(C)C)C(=O)N12,Potency,[9],inactive
same,Potency,[10],inactive
C[N+]1(CCCCC[N+]2(C)CCCC2)CCCC1,outcome,[6],inactive
CNCCC=C1c2ccccc2CCc2ccccc21,outcome,[6],inactive
C1CCc2nnnn2CC1,outcome,[6],inactive
CN1C2CCC1CC(OC(=O)c1c[nH]c3ccccc13)C2 (configuration not stated),outcome,[6],inactive
N[C@@H](Cc1cnc[nH]1)C(=O)O,outcome,[6],inactive
CC(C)COC(=O)OCN1C(=O)CN(CCN2CC(=O)N(COC(=O)OCC(C)C)C(=O)C2)CC1=O,outcome,[6],inactive
CC(C)(C)CC(C)(C)c1ccc(OCCOCC[N+](C)(C)Cc2ccccc2)cc1,Potency,[9],inactive
same,Potency,[10],inactive
same,Potency,[8],33 µM (active) and 13.1 µM (active) and 10.4 µM (active)
CCCn1c(=O)[nH]c(=O)c2[nH]cnc21,outcome,[6],inactive
Nc1nc2ncc(CNc3ccc(C(=O)N[C@@H](CCC(=O)O)C(=O)O)cc3)nc2c(=O)[nH]1,Potency,[9],inactive
same,Potency,[10],inactive
same,Potency,[8],inactive
Nc1ccn([C@@H]2O[C@H](CO)[C@@H](O)C2(F)F)c(=O)n1,Potency,[9],inactive
same,Potency,[10],inactive
same,Potency,[8],30.2 nM (active)
CCCC1O[C@@H]2C[C@H]3[C@@H]4CCC5=CC(=O)C=C[C@]5(C)[C@H]4[C@@H](O)C[C@]3(C)[C@]2(C(=O)CO)O1 (some centres not stated),outcome,[6],inactive
"Cc1c2oc3c(C)ccc(C(=O)N[C@@H]4C(=O)N[C@H](C(C)C)C(=O)N5CCC[C@H]5C(=O)N(C)CC(=O)N(C)[C@@H](C(C)C)C(=O)O[C@@H]4C)c3nc-2c(C(=O)N[C@@H]2C(=O)N[C@H](C(C)C)C(=O)N3CCC[C@H]3C(=O)N(C)CC(=O)N(C)[C@@H](C(C)C)C(=O)O[C@@H]2C)c(N)c1=O (I: T[dV]P[Sar][NMeV] / II: T[dV]P[Sar][NMeV]; ester I:1-I:C, II:1-II:C; linker I:N-II:N via Actinocin(9to1))",Potency,[9],inactive
same,Potency,[10],inactive
same,Potency,[8],165 nM (active)
CC[C@H](C)C(=O)O[C@H]1CCC=C2C=C[C@H](C)[C@H](CC[C@@H]3C[C@@H](O)CC(=O)O3)[C@H]21,outcome,[6],inactive
COc1c(C)c2c(c(O)c1C/C=C(\C)CCC(=O)O)C(=O)OC2,Potency,[7],inactive
same,Potency,[9],inactive
same,Potency,[10],inactive
same,Potency,[8],739 nM (active)
N[C@H](CO)C(=O)O,outcome,[6],inactive
O=C(Nc1ccc(Oc2ccc(Cl)cc2)c(Cl)c1)c1cc(I)cc(I)c1O,Potency,[7],20 µM (active)
same,Potency,[10],inactive
same,Potency,[8],26200 nM (active)
CCCCC(CC)CN=C(N)NC(N)=NCCCCCCN=C(N)NC(N)=NCC(CC)CCCC (configuration not stated),Potency,[7],39.8 µM (active)
same,Potency,[9],29.4 µM (active)
same,Potency,[10],13.1 µM (active)
same,Potency,[8],3700 nM (active)
CNCCC(Oc1ccccc1C)c1ccccc1 (configuration not stated),outcome,[6],inactive
